# According to PubChem BioAssay (EPA / NIEHS):
# The source made the active and inactive calls. Rule for the calls: active = hit-call score of the fitted dose curve at least 0.9, where 1 is the maximum; inactive = score below 0.9.
# Tests used:
# [1] = ATG_GRE_CIS: Attagene CIS-FACTORIAL HepG2 Assay for human Glucocorticoid Response Elements (GRE) (AID 2282947); settings: HepG2 GRE cis-reporter, Attagene multiplex mRNA; actives raise or lower the signal
# Procedure, shortened: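 Transiently transfected HepG2 cells carrying GRE cis-reporter units (endogenous TF activity) dosed 24 h; reporter mRNA quantified by RT-PCR, 6-FAM labelling, HpaI digestion and capillary electrophoresis. Bidirectional fit versus DMSO baseline.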
# [2] = ATG_ISRE_CIS: Attagene CIS-FACTORIAL HepG2 Assay for human Interferon Regulatory Factor 1 (IRF1) binding to an Interferon-Stimulated Response Element (ISRE) (AID 2282948); settings: HepG2 ISRE cis-reporter (Attagene), mRNA transcription readout; actives raise or lower the signal
# Procedure, shortened: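 Transiently transfected HepG2 cells carrying cis-element reporter units, dosed 24 hours. Reporter mRNA quantified by RT-PCR, fluorescent primer extension, HpaI digestion and capillary electrophoresis. Bidirectional fitting relative to DMSO.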
# [3] = ATG_M_32_CIS: Attagene CIS-FACTORIAL HepG2 Assay for M32 Transcription Factor (Internal Marker) (AID 2282949); settings: HepG2 Attagene cis-factorial M32 reporter, mRNA; actives raise or lower the signal;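 note: background control marker of the multiplexed CIS panel rather than a real target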
# Procedure, shortened: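 HepG2 cells transiently transfected with multiplexed cis-regulated reporter units, dosed 24 h. Reporter mRNA quantified by RT-PCR, 6-FAM labelling, HpaI digestion and capillary electrophoresis; bidirectional fit vs DMSO.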
# [4] = ATG_M_06_CIS: Attagene CIS-FACTORIAL HepG2 Assay for M06 Transcription Factor (Internal Marker) (AID 2282950); settings: HepG2 Attagene CIS-FACTORIAL M06 internal marker reporter; actives raise or lower the signal
# Procedure, shortened: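 Terse: HepG2, transient MRTU transfection (FuGene 6), 24 h dosing; total RNA, oligo(dT) RT, PCR, FAM label, HpaI cut, capillary electrophoresis; bidirectional fit vs DMSO baseline; background-control endpoint.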
# [5] = target: Hypoxia-inducible factor 1-alpha (Homo sapiens) (UniProt Q16665); experiment: ATG_HIF1a_CIS: Attagene CIS-FACTORIAL HepG2 Assay for human Hypoxia Inducible Factor 1 (HIF1A) (AID 2282951); settings: HepG2 Attagene cis-factorial HIF1a reporter transcription; actives raise or lower the signal
# Procedure, shortened: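 Activity is fitted in both directions relative to DMSO. Reporter transcripts are read by RT-PCR, fluorescent primer extension and capillary electrophoresis after 24 h chemical treatment. The cells are HepG2 carrying transiently transfected cis-element-driven reporter units responding to endogenous factors.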
# [6] = target: Hepatocyte nuclear factor 6 (Homo sapiens) (UniProt Q9UBC0); experiment: ATG_HNF6_CIS: Attagene CIS-FACTORIAL HepG2 Assay for human Hepatocyte Nuclear Factor 6 (HNF6) (AID 2282952); settings: HepG2 Attagene cis-factorial HNF6 reporter transcription; actives raise or lower the signal
# Procedure, shortened: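 Reporter mRNA induction or loss in HepG2 after 24 h exposure; transient cis-MRTU transfection; fragments quantified by capillary electrophoresis; bidirectional analysis, DMSO as negative control.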
# [7] = target: Heat shock factor protein 1 (Homo sapiens) (UniProt Q00613); experiment: ATG_HSE_CIS: Attagene CIS-FACTORIAL HepG2 Assay for human Heat Shock Transcription Factor 1 (HSE) (AID 2282953); settings: HepG2 HSE cis-reporter, Attagene RNA transcription; actives raise or lower the signal
# Procedure, shortened: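 Read-out: fluorescence of reporter-specific RT-PCR fragments separated by capillary electrophoresis. HepG2 carrying transfected cis-element reporter units; 24 h dosing; activity fitted in both directions relative to DMSO baseline.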
# [8] = ATG_MRE_CIS: Attagene CIS-FACTORIAL HepG2 Assay for human Metal Responsive Element (MRE) (AID 2282954); settings: HepG2 MRE cis-reporter transcription, Attagene multiplex; actives raise or lower the signal
# Procedure, shortened: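 HepG2 cells transiently transfected with cis-element-driven reporter units; mRNA measured 24 h after dosing. Reporter transcripts quantified by RT-PCR, FAM labelling, HpaI digestion and capillary electrophoresis; bidirectional fit versus DMSO.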
# [9] = ATG_PBREM_CIS: Attagene CIS-FACTORIAL HepG2 Assay for human Phenobarbital-responsive Enhancer Module (PBREM) (AID 2282955); settings: HepG2 PBREM cis-reporter, Attagene multiplexed transcription; actives raise or lower the signal
# Procedure, shortened: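 Endogenous transcription factor activity was read from reporter transcripts in transiently transfected human HepG2 liver cells after 24 h dosing. RT-PCR products were fluorescently labelled, HpaI-cut and sized by capillary electrophoresis; activity fitted bidirectionally against DMSO baseline.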
# [10] = target: Paired box protein Pax-6 (Homo sapiens) (UniProt P26367); experiment: ATG_Pax6_CIS: Attagene CIS-FACTORIAL HepG2 Assay for human Paired Box 6 (PAX6) (AID 2282956); settings: HepG2 CIS-FACTORIAL PAX6 reporter transcription, RNA readout; actives raise or lower the signal
# Procedure, shortened: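 HepG2 cells transiently transfected with cis-promoter-driven multiplexed reporter units sensing endogenous transcription factor activity; 24 h chemical exposure. Reporter mRNA quantified by RT-PCR, 6-FAM labelling, HpaI digestion and capillary electrophoresis; bidirectional fit versus DMSO baseline.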
# [11] = ATG_RORE_CIS: Attagene CIS-FACTORIAL HepG2 Assay for human RAR-related Orphan Receptor Element (RORE) (AID 2282959); settings: HepG2 Attagene cis-factorial RORE reporter, mRNA; actives raise or lower the signal
# Procedure, shortened: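 RORE reporter transcripts reflecting endogenous factor activity were read after 24 h compound exposure of transfected HepG2 cells, using reverse transcription, PCR, fluorescent labelling and capillary electrophoresis sizing. Gain or loss fitted against DMSO.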
# [12] = ATG_Sox_CIS: Attagene CIS-FACTORIAL HepG2 Assay for human SRY-box transcription factor (SOX) (AID 2282960); settings: HepG2 Attagene cis-factorial SOX reporter, mRNA; actives raise or lower the signal
# Procedure, shortened: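 Reporter transcripts, measured by RT-PCR and capillary electrophoresis of labelled fragments, report endogenous SOX transcription factor activity. Transiently transfected human HepG2 cells receive chemical for 24 h; changes in either direction are fitted relative to DMSO.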
# [13] = target: Transcription factor Sp1 (Homo sapiens) (UniProt P08047); experiment: ATG_Sp1_CIS: Attagene CIS-FACTORIAL HepG2 Assay for human Specificity Protein 1 (Sp1) (AID 2282961); settings: HepG2 Sp1 cis-reporter transcription, actives raise or lower the signal
# Procedure, shortened: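 Read-out is reporter transcript level, measured by RT-PCR and fluorescent capillary electrophoresis after 24 h chemical treatment. System: transiently transfected HepG2 cells reporting endogenous transcription factor activity; gain or loss fitted against DMSO baseline.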
# [14] = ATG_SREBP_CIS: Attagene CIS-FACTORIAL HepG2 Assay for human Sterol Regulatory Element Binding (SREBP) (AID 2282962); settings: HepG2 Attagene cis-factorial SREBP reporter, mRNA; actives raise or lower the signal
# Procedure, shortened: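 HepG2 cells transiently transfected with multiplexed cis-promoter reporter units sensing endogenous transcription factors; reporter mRNA measured 24 h after dosing by RT-PCR, 6-FAM labeling, HpaI digestion and capillary electrophoresis. Bidirectional fit versus DMSO.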
# [15] = target: Signal transducer and activator of transcription 3 (Homo sapiens) (UniProt P40763); experiment: ATG_STAT3_CIS: Attagene CIS-FACTORIAL HepG2 Assay for human Signal Transducer and Activator of Transcription 3 (STAT3) (AID 2282963); settings: HepG2, Attagene cis-factorial STAT3 reporter transcription; actives raise or lower the signal
# Procedure, shortened: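 HepG2 cells transiently transfected with multiple cis-element-driven reporter units report endogenous transcription factor activity. After 24 h compound exposure, reporter mRNA is measured by RT-PCR, 6-FAM labelling, HpaI digestion and capillary electrophoresis. Fitted bidirectionally versus DMSO.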
# [16] = ATG_TCF_b_cat_CIS: Attagene CIS-FACTORIAL HepG2 Assay for human T-Cell-Factor with beta-catenin (TCF/b-cat) (AID 2282965); settings: HepG2 TCF/beta-catenin cis-reporter transcription, actives raise or lower the signal
# Procedure, shortened: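 HepG2, transient MRTU transfection, cis-element-driven reporters (endogenous TFs). 24 h compound exposure. Readout: reporter mRNA by RT-PCR + 6-FAM primer extension, HpaI digest, capillary electrophoresis. Gain/loss fit vs DMSO baseline.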
# [17] = ATG_PXRE_CIS: Attagene CIS-FACTORIAL HepG2 Assay for human Pregnane X Receptor Element (PXRE) (AID 2282957); settings: HepG2 Attagene CIS-FACTORIAL PXRE reporter, mRNA; actives raise or lower the signal
# Procedure, shortened: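 Transiently transfected HepG2 cells were dosed and incubated for 24 h. RNA was then isolated, DNase-treated, reverse-transcribed and reporter sequences amplified. Labeled, HpaI-digested fragments were quantified by capillary electrophoresis against DMSO.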
# [18] = ATG_PPRE_CIS: Attagene CIS-FACTORIAL HepG2 Assay for human Peroxisome Proliferator-activated Response Element (PPRE) (AID 2282958); settings: HepG2 PPRE cis-element reporter, Attagene transcription factor profiling; actives raise or lower the signal
# Procedure, shortened: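 Endogenous PPRE-driven transcription is measured in HepG2 cells carrying transfected multi-reporter constructs. Reporter transcripts are quantified by RT-PCR, HpaI digestion and capillary electrophoresis 24 h after dosing. DMSO baseline, bidirectional fit.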
# [19] = ATG_TA_CIS: Attagene CIS-FACTORIAL HepG2 Assay for human TA Basal Promoter (AID 2282964); settings: HepG2 Attagene CIS-factorial TA basal promoter reporter; actives raise or lower the signal
# Procedure, shortened: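 Transfected HepG2, 24 h compound exposure; RNA → RT-PCR → FAM primer extension → HpaI cut → CE fluorescence. Gain/loss-of-signal fitted against DMSO negative control. Background-control readout.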
# Chain of Heat shock factor protein 1 (Homo sapiens) (Q00613 whole entry, looked up, the tested form may be a part): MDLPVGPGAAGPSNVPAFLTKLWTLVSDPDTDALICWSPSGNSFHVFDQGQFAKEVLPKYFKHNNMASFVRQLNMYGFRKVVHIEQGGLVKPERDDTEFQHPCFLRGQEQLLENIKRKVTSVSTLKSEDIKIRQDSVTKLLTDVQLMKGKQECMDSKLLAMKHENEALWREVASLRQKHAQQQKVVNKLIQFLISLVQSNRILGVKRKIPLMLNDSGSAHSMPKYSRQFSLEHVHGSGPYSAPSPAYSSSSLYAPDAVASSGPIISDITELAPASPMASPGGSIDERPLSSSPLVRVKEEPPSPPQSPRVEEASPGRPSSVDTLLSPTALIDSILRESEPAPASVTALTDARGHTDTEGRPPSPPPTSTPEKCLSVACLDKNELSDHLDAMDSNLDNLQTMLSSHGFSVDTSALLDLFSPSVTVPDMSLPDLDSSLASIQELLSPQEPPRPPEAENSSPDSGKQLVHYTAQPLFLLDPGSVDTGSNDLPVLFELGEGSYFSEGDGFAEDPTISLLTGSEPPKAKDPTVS
# Chain of Hypoxia-inducible factor 1-alpha (Homo sapiens) (Q16665 whole entry, looked up): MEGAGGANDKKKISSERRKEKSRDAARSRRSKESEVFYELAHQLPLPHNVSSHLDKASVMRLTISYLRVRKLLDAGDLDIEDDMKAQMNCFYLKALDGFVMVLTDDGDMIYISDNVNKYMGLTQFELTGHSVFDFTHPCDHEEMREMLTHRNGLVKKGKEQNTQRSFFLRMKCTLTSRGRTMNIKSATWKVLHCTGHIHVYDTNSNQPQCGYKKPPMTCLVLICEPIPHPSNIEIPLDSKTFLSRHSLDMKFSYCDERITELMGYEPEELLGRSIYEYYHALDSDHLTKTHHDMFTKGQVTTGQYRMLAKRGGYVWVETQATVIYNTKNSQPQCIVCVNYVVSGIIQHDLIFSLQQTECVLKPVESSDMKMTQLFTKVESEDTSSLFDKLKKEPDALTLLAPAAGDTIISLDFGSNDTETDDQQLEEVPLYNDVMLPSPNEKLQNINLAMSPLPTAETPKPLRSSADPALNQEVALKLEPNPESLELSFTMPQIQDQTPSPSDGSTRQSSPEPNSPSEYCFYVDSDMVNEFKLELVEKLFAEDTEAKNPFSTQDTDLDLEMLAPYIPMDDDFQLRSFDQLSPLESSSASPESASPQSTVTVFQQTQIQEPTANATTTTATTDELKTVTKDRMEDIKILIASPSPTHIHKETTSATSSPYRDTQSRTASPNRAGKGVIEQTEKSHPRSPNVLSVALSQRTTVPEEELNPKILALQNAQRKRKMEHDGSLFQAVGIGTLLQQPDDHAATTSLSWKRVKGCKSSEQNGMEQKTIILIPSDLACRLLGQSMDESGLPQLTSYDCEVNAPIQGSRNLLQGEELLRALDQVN
# Chain of Paired box protein Pax-6 (Homo sapiens) (P26367 whole entry, looked up): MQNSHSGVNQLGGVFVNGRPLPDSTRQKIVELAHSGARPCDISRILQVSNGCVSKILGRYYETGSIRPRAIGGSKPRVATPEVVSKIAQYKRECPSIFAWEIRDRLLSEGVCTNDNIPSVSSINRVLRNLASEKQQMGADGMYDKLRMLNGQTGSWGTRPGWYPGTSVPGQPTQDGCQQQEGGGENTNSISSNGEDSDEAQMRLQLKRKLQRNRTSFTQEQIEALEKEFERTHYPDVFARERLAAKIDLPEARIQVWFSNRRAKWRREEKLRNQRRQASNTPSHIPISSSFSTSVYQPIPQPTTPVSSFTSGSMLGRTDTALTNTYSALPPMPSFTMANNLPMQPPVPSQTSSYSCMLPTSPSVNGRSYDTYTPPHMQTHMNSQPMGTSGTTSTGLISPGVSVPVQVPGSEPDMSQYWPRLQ
# Chain of Hepatocyte nuclear factor 6 (Homo sapiens) (Q9UBC0 whole entry, looked up, the tested form may be a part): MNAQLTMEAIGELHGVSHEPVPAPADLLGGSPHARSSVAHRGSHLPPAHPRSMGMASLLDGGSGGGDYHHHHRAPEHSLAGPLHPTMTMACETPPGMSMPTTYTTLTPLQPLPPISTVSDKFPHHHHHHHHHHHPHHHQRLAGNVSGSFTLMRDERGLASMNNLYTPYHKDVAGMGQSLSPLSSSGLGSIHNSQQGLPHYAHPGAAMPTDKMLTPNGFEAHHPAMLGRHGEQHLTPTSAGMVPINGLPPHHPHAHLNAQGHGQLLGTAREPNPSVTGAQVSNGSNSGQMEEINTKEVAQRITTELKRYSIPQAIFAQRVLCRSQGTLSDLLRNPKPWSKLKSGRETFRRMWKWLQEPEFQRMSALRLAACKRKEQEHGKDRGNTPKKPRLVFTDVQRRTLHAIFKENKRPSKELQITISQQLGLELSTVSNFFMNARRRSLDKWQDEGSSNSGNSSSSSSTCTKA
# Chain of Signal transducer and activator of transcription 3 (Homo sapiens) (P40763 whole entry, looked up): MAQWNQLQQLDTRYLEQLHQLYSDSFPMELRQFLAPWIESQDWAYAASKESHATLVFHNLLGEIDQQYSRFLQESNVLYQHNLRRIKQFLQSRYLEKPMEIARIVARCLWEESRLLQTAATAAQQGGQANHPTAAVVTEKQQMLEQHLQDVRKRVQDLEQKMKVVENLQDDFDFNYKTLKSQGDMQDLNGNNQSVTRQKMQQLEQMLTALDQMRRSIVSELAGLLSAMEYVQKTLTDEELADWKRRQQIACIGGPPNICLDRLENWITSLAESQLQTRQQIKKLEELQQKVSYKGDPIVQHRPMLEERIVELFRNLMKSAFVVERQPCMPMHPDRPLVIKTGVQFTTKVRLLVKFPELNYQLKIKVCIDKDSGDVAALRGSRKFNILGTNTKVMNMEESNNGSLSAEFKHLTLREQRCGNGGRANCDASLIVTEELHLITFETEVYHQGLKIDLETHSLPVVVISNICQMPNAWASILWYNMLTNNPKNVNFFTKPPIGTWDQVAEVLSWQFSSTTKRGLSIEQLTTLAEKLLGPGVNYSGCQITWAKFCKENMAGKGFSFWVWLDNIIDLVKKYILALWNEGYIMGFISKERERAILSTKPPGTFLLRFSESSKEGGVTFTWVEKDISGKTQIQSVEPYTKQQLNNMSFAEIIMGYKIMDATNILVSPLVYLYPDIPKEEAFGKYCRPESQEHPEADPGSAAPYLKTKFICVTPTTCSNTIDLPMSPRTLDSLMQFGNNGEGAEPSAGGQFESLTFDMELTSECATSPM
# Chain of Transcription factor Sp1 (Homo sapiens) (P08047 whole entry, looked up): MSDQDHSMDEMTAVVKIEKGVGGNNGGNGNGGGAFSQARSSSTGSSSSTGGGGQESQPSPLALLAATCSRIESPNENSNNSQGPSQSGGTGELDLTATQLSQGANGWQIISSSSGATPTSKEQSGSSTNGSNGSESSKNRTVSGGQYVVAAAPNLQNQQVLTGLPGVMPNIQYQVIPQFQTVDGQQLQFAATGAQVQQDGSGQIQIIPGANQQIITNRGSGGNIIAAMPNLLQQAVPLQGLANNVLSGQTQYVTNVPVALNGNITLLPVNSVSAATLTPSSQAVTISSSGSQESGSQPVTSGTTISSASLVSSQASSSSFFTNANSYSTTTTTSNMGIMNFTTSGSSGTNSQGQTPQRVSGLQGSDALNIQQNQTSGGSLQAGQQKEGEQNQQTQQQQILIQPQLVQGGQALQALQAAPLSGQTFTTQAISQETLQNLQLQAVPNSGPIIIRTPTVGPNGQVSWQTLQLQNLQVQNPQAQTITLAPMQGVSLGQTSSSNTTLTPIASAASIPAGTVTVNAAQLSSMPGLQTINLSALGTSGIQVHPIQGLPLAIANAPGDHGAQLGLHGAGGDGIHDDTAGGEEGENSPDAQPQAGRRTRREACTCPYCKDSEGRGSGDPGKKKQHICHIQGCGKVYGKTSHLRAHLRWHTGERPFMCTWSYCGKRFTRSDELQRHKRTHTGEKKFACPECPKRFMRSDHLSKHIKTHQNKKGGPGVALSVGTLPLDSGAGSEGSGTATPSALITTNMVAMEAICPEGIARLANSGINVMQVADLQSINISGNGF
smiles,measurement,setting,value
NC(CO)(CO)CO,outcome,[1],inactive
same,outcome,[2],inactive
same,outcome,[3],inactive
same,outcome,[4],inactive
same,outcome,[5],inactive
same,outcome,[6],inactive
same,outcome,[7],inactive
same,outcome,[8],inactive
same,outcome,[9],inactive
same,outcome,[10],inactive
same,outcome,[11],inactive
same,outcome,[12],inactive
same,outcome,[13],inactive
same,outcome,[14],inactive
same,outcome,[15],inactive
same,outcome,[16],inactive
O=c1[nH]nc(-c2ccc([N+](=O)[O-])o2)o1,outcome,[1],inactive
same,outcome,[2],inactive
same,outcome,[3],inactive
same,outcome,[4],inactive
same,outcome,[5],inactive
same,outcome,[6],inactive
same,outcome,[7],inactive
same,outcome,[9],inactive
same,outcome,[10],inactive
same,outcome,[17],inactive
same,outcome,[18],inactive
same,outcome,[11],inactive
same,outcome,[12],inactive
same,outcome,[13],inactive
same,outcome,[14],inactive
same,outcome,[15],inactive
same,outcome,[19],inactive
same,outcome,[16],inactive
OCCNCc1ccccc1,outcome,[1],inactive
same,outcome,[2],inactive
same,outcome,[3],inactive
same,outcome,[4],inactive
same,outcome,[5],inactive
same,outcome,[6],inactive
same,outcome,[7],inactive
same,outcome,[8],inactive
same,outcome,[9],inactive
same,outcome,[10],inactive
same,outcome,[17],inactive
same,outcome,[18],inactive
same,outcome,[11],inactive
same,outcome,[12],inactive
same,outcome,[14],inactive
same,outcome,[15],inactive
C=C(C)[C@@H]1CCC2=CCC[C@@H](C)[C@]2(C)C1,outcome,[1],inactive
same,outcome,[2],inactive
same,outcome,[3],inactive
same,outcome,[4],inactive
same,outcome,[5],inactive
same,outcome,[6],inactive
same,outcome,[7],inactive
same,AC50,[8],155 µM (active)
same,outcome,[9],inactive
same,outcome,[10],inactive
same,AC50,[17],1.52 µM (active)
same,outcome,[11],inactive
same,outcome,[12],inactive
same,outcome,[13],inactive
same,outcome,[14],inactive
same,outcome,[15],inactive
same,outcome,[19],inactive
same,outcome,[16],inactive
CC1(C)O[C@@H]2C[C@H]3[C@@H]4C[C@H](F)C5=CC(=O)C=C[C@]5(C)[C@@]4(F)[C@@H](O)C[C@]3(C)[C@]2(C(=O)CO)O1,AC50,[1],0.563 µM (active)
same,outcome,[2],inactive
same,outcome,[3],inactive
same,outcome,[4],inactive
same,outcome,[5],inactive
same,outcome,[6],inactive
same,outcome,[8],inactive
same,outcome,[10],inactive
same,AC50,[17],6.12 µM (active)
same,outcome,[18],inactive
same,outcome,[13],inactive
same,outcome,[14],inactive
same,outcome,[15],inactive
same,outcome,[19],inactive
CCCNC(=O)NS(=O)(=O)c1ccc(Cl)cc1,outcome,[1],inactive
same,outcome,[2],inactive
same,outcome,[3],inactive
same,outcome,[4],inactive
same,outcome,[6],inactive
same,outcome,[7],inactive
same,outcome,[8],inactive
same,outcome,[10],inactive
same,outcome,[17],inactive
same,outcome,[18],inactive
same,outcome,[11],inactive
same,outcome,[12],inactive
same,outcome,[13],inactive
same,outcome,[14],inactive
same,outcome,[15],inactive
same,outcome,[19],inactive
COc1ccc(NC(C)=O)cc1N,outcome,[1],inactive
same,outcome,[2],inactive
same,outcome,[3],inactive
same,outcome,[4],inactive
same,outcome,[5],inactive
same,outcome,[7],inactive
same,outcome,[8],inactive
same,outcome,[9],inactive
same,outcome,[10],inactive
same,outcome,[17],inactive
same,outcome,[18],inactive
same,outcome,[12],inactive
same,outcome,[13],inactive
same,outcome,[14],inactive
same,outcome,[15],inactive
same,outcome,[19],inactive
same,outcome,[16],inactive
